The list is not random: actives were taken first. Their share in the collection is about 1.4%.
S1P2 agonist = agonists of human S1P2 receptor | O95136 | AID 729 | S1P2-expressing cell line, agonist reporter read-out | actives 0.46% (n = 97,000) | activation, % at 4.5 µM; in the data active = activation above about 16%;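 also: 0% = vehicle low control and 100% = maximal reference agonist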
GALR2 agonist = activates the human galanin receptor 2; GALR2-expressing cells, agonist activation read-out; AID 803; actives 0.48% (n = 140,000); O43603; activation, % (test concentration not listed); in the data active = activation above about 5%, passing the limit was not always enough;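 also: 0% = vehicle buffer wells and 100% = reference agonist at full effect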
Target sequence (O43603 whole entry, looked up): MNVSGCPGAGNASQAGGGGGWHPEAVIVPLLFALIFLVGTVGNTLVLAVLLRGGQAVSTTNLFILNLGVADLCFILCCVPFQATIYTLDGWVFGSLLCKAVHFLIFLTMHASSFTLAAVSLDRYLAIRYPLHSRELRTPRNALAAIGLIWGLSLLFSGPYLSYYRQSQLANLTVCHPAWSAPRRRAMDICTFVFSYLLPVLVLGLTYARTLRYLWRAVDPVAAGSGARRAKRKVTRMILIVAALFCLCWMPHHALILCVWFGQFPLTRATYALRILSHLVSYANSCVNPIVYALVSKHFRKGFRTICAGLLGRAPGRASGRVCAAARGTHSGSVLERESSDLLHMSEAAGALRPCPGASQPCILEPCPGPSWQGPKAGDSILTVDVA
GALR2 blocker = GALR2 (human) receptor antagonism; O43603; GALR2-expressing cells, antagonist mode; inhibition, % at 4 µM; actives 0.39% (n = 140,000); AID 828; in the data active = inhibition above about 27%;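 also: cells stimulated with galanin 1-16 at roughly its EC80; 0% = agonist challenge control and 100% = basal control without agonist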
CD11b adhes inh = blocks human CD11b/CD18 adhesion to fibrinogen | K562 CD11b/CD18 adhesion to fibrinogen, ATPlite luminescence; Mn2+ added to activate the integrin | inhibition, % at 10 µM | actives 0.54% (n = 93,000) | AID 1497;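 active = primary inhibition of 50% or more at 10 µM, then 40% or more on retest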
S1P2 antag = S1P2 (human) receptor antagonism; AID 736; actives 0.21% (n = 97,000); inhibition, % at 5 µM; O95136; cell-based S1P2 antagonist assay, inhibition at 5 uM; in the data active = inhibition above about 45%;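 also: CRE beta-lactamase reporter cells expressing human S1P2 stimulated with S1P; 0% = agonist at EC80 alone and 100% = agonist plus reference antagonist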
Mac1 fbg enh = increases human CD11b/CD18 adhesion to fibrinogen. activation, % at 10 µM. P05107+P11215. actives 0.07% (n = 93,000). AID 1499. K562 CD11b/CD18 adhesion to fibrinogen, ATPlite luminescence;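 active = 10 µM primary screen giving 50% or more activity, confirmed by 40% or more on retest at that dose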
GALR2 agon conf = GALR2 (human) agonism confirmed | shares compounds with GALR2 agonist | GALR2-expressing cells, agonist activation | activation, % at 5.6 µM | actives 10% (n = 460); in the data active = activation above about 8.4%;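 also: 0% = buffer-only vehicle wells and 100% = full reference agonist response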
BLA activ ctr = beta-lactamase activation, GALR2 counterscreen; shares compounds with GALR2 agonist; CHO NFAT-bla reporter, beta-lactamase FRET activation; activation, % at 5.6 µM; actives 10% (n = 460);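 active = activation above the screen-wide mean activation plus 3 SD, cut at about 8% in these data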;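 also: 0% = DMSO with PBS wells and 100% = thapsigargin positive control wells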
Active calls of the source: *; · = not tested or not shown.

SMILES	S1P2 agonist	GALR2 agonist	GALR2 blocker	CD11b adhes inh	S1P2 antag	Mac1 fbg enh	GALR2 agon conf	BLA activ ctr
Brc1ccc(-c2nc(N/N=C/c3cccnc3)c3ccccc3n2)cc1	-7	76*	4	101*	7	-7	0	-1
Cc1cc(C)n2cc(CSc3nnc(-c4ccccc4)o3)nc2n1	4	-2	-1	-3	-23	0	·	·
Cn1cnc([N+](=O)[O-])c1NC(C)(C)C	-3	0	3	9	-6	0	·	·
Cc1ccc(C)c(N2CCN(c3ccc(N4C(=O)COCC4=O)cc3[N+](=O)[O-])CC2)c1	·	-1	8	·	·	·	·	·
Cc1nc(-c2cccc(S(=O)(=O)N3CCCC(C)C3)c2)cs1 (stereo not drawn)	-6	27*	-1	20	8	0	0	-1
Cc1ccc(C)c(NC(=O)/C(C#N)=C/c2cn(CC(=O)NCc3ccco3)c3ccccc23)c1	·	70*	-9	·	·	·	27*	27*
COc1ccc(C(=O)c2sc(Nc3cccc(OC)c3)c(C(=O)Nc3cccc(C)c3C)c2N)cc1	-2	16*	9	25	6	14	1	0
CCN(CC)CCNC(=O)c1ccc(N2CCCCC2)c(NS(=O)(=O)c2ccc(C)cc2)c1	-4	19*	-10	-23	14	0	0	-1
CCOC(=O)N1CCC(NC(=O)CNS(=O)(=O)c2ccc(Br)s2)CC1	-7	-3	9	0	15	-3	·	·
C=CCN1C(=O)C(CC(=O)Nc2ccc(OC)cc2)N(Cc2ccco2)C1=S (stereo not drawn)	-2	16*	13	·	-11	·	-1	-2
CCc1cc(=O)oc2c(CN3CCN(C)CC3)c(O)c(Cl)cc12	11	12*	-22	-47	-39	-4	1	3
Cn1c(=O)cc(SCC(=O)N2CCOCC2)c2ccc(Cl)cc21	-5	2	1	·	3	·	·	·
CC1(c2ccccc2)CC(C)(C)N2C(=O)C3(C(C#N)=C(N)Oc4cc(O)ccc43)c3cccc1c32 (stereo not drawn)	-4	-1	-14	30	-4	-7	·	·
Cc1ccc(NC(=O)COc2ccc(S(=O)(=O)N3CCOCC3)cc2)cc1	-6	-2	5	·	-6	·	·	·
CCOC(=O)/C(=C/c1ccc(N2CCC(c3ccccc3)=N2)cc1)C(C)=O	·	14*	9	·	·	·	4	11*
Cc1ccc(NC(=O)CCNC(=O)c2ccco2)cc1	·	0	-2	·	·	·	·	·
COC(=O)C1CCN(C(=O)COC(=O)Cn2cnnn2)CC1	-3	160*	-7	1	6	1	-1	0
COc1ccc(C(C(=O)NCc2ccccc2)N(Cc2ccc3c(c2)OCO3)C(=O)c2cnccn2)cc1 (stereo not drawn)	-3	0	-2	-1	-2	2	·	·
COc1ccc(OCCNc2cc(N3CCCCC3)ccc2[N+](=O)[O-])cc1	-1	-3	2	·	-33	·	·	·
O=C(CSc1ncn[nH]1)Nc1ccc2c(c1)OCCO2	-5	-2	0	-3	1	-1	·	·
COc1ccc(OCCSc2nnnn2C2CCCCC2)cc1	-10	-1	1	-9	1	-4	·	·
CC1(C)CC(=O)C(C(C2=C(O)CC(C)(C)CC2=O)c2cccc(O)c2)C(=O)C1 (stereo not drawn)	-7	-2	0	12	19	-6	·	·
Nc1c(C(=O)c2ccccc2)sc2c1c(=O)[nH]c(=O)n2-c1ccccc1	·	3	-13	19	·	0	·	·
O=C(Cc1ccccc1)NC(=S)Nc1cc(C(F)(F)F)ccc1Cl	-5	8.4*	-14	·	1	·	6	8
CN(C)c1nc(-c2ccccc2)cc(C(F)(F)F)c1C#N	0	10	3	3	-5	8	4	6
SMILES	S1P2 agonist	GALR2 agonist	GALR2 blocker	CD11b adhes inh	S1P2 antag	Mac1 fbg enh	GALR2 agon conf	BLA activ ctr
CC(C)c1ccc(C(CC(=O)c2ccc(Cl)cc2)C(=O)O)cc1 (stereo not drawn)	-4	-3	2	·	-8	·	·	·
Cc1nc2c3ccccc3nc(NNC(=O)CCC(=O)NCCC(C)C)n2n1	·	0	8	·	·	·	·	·
Oc1ccccc1/C=N/Nc1ccnc(SCc2ccccc2)n1	·	23*	3	·	·	·	4	0
Cn1c(=O)cc(SCC(=O)N2CCCC2)c2ccc(Cl)cc21	-4	-4	2	5	-19	2	·	·
COc1ccc(Cn2c3ccc(OC)cc3c3nc4ccccc4nc32)cc1	·	-2	-7	0	·	23	·	·
COc1ccccc1C(=O)Nc1ccccn1	-5	-3	15	-1	-10	-2	·	·
Cc1ccc(S(=O)(=O)CCC(=O)OCc2ccc(Cl)c(Cl)c2)cc1	·	0	-8	-8	·	-1	·	·
O=C(COc1ccccc1)Nc1sc2c(c1C(=O)NCc1cccnc1)CCCC2	-3	10	-8	10	16	3	4	-2
O=C(NCCc1ccccc1)C(=O)N/N=C/c1ccc2c(c1)OCO2	7	0	7	·	-14	·	·	·
Cc1ccc(C(=O)NC(=S)Nc2ccc(NC(=O)c3cccc(Cl)c3)cc2)cc1	·	10*	-2	·	·	·	5	5
COCC(C)NC(=O)COc1ccc(Cl)cc1Cl (stereo not drawn)	-11	10	-7	·	8	·	-1	-2
CC(=O)N1N=C(c2ccc(C)cc2)OC1c1ccc(C)cc1 (stereo not drawn)	-3	77*	-8	-30	-6	-5	-1	0
Nc1c(C(=O)c2ccc(Cl)cc2)sc2c1c(=O)[nH]c(=O)n2-c1ccccc1	·	22*	-15	8	·	2	6	4
CC(NC1CCCC1)C(=O)Nc1ccccc1-c1ccccc1 (stereo not drawn)	-9	12*	9	·	-10	·	-1	-1
CCCC(=O)Nc1c(-c2ccc(OC)cc2)c(=O)c2ccccc2n1C	-2	-2	-13	11	-6	-3	·	·
O=C(COC(=O)c1ccccn1)c1ccc(Br)cc1	·	-1	-10	-4	·	-2	·	·
CCOc1cccc(SCc2noc(C(=O)NCCOC)c2C(=O)O)c1	-9	59*	-3	3	8	7	0	1
CCOc1ccc(-n2cc(-c3ccccc3)c3c(SC(C)C(=O)OC)ncnc32)cc1 (stereo not drawn)	·	-1	-5	-18	·	8	·	·
CCCCc1cc(O)c(CCCC)c(O)c1	-2	9.8*	-27	7	15	-5	12*	27*

From PubChem BioAssay
